From the supplement of paper PMC11732987, “Enantioselective OTUD7B fragment discovery through chemoproteomics screening and high-throughput optimisation” (Communications Chemistry, 2025) come the findings set out here.

What all share (experiment): log2 ratio of Biotin-Ahx-Ub-VS probe labelling (fragment/DMSO); higher = less target engagement (more negative = stronger competition), active = hit call of the paper (q ≤ 0.05, log2 ratio ≤ -1)
Holding throughout (settings): compound concentration: 200 uM; treatment time: 3 h

For one test, the target named is T1, ALG13 (UniProt Q9NP73).
T1 sequence (whole entry): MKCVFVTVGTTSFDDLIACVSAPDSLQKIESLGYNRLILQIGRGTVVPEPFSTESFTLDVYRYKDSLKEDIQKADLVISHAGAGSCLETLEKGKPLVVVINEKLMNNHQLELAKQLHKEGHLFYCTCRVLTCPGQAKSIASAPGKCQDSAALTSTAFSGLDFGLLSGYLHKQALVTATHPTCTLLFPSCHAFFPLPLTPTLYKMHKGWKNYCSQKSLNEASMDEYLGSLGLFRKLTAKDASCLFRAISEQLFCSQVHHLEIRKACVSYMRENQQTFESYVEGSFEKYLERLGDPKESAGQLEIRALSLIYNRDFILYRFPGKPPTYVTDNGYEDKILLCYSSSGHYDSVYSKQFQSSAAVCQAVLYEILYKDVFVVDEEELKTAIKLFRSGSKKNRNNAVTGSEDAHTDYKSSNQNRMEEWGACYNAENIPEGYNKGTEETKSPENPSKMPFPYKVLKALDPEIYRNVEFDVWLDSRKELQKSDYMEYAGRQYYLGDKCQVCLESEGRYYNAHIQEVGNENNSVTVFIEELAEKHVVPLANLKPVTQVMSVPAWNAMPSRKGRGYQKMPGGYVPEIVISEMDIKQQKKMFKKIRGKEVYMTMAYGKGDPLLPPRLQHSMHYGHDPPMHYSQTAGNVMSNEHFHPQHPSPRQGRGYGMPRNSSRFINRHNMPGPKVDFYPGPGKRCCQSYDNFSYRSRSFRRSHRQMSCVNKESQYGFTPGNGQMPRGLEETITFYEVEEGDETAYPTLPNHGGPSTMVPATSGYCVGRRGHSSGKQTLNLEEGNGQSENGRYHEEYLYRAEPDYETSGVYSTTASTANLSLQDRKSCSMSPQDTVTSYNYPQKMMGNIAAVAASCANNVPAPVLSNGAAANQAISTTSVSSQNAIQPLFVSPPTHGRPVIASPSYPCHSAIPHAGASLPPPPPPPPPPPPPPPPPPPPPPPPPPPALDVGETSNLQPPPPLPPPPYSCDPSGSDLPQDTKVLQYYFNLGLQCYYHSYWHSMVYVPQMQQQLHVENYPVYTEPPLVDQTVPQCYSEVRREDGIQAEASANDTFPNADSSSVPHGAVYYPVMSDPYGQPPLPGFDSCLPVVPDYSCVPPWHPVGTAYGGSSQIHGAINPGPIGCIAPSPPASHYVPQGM
The gist of the method: (§1)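 Average log2 ratios of fragment over vehicle were obtained by unpaired t-test from global-median-normalised Spectronaut label-free quantities. Proteins with ≥2 unique peptides were included. HEK293T lysate (495 µg per sample) was treated in triplicate with fragment at 200 µM or vehicle for 3 h, then with Biotin-Ahx-Ub-VS at 0.5 µM final for 1 h, and labelled DUBs were NeutrAvidin-enriched and run by diaPASEF LC-MS/MS.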

The target in a further test is ATXN3 (UniProt P54252). The gist of the method:
as §1

A further test concerns the target T2, BAP1 (UniProt Q92560).
T2 sequence (whole entry): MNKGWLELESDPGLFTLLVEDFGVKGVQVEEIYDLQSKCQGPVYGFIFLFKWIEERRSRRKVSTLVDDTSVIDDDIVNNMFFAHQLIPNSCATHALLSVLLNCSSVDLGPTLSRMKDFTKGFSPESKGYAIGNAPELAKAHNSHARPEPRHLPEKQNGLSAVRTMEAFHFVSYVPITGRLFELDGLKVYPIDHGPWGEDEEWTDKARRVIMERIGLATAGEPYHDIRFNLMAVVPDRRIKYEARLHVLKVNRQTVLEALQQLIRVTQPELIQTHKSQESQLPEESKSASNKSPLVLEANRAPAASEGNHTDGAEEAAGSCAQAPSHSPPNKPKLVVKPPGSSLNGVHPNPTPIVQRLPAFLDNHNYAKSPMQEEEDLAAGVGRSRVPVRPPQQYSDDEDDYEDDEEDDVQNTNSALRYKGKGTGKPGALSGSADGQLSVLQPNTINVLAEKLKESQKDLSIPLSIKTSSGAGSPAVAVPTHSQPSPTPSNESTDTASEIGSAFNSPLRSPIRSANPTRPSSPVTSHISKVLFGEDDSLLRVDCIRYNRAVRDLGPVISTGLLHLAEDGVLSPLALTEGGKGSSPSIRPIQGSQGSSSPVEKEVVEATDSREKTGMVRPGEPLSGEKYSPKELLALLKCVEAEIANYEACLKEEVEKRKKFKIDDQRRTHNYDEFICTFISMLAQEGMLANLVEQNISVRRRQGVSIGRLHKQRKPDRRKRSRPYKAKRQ
In outline: as §1

A further test concerns the target EIF3F (UniProt O00303). The gist of the method:
as §1

The next test addresses EIF3H (UniProt O15372). In outline: as §1
For the next test, the target named is T3, FAM105A (UniProt Q9NUU6).
T3 sequence (whole entry): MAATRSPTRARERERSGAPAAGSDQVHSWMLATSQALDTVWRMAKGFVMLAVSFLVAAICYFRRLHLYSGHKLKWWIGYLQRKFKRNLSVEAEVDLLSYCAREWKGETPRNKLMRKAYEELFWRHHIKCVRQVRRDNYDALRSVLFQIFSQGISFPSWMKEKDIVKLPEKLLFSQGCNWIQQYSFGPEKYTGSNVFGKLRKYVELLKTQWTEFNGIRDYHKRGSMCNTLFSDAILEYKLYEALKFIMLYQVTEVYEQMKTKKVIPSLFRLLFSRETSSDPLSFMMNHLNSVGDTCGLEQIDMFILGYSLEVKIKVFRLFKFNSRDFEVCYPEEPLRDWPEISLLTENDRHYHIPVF
The gist of the method:
as §1

For the next test, the target named is OTUB1 (UniProt Q96FW1). In outline:
as §1

Another test has as its target T4, OTUD4 (UniProt Q01804).
T4 sequence (whole entry): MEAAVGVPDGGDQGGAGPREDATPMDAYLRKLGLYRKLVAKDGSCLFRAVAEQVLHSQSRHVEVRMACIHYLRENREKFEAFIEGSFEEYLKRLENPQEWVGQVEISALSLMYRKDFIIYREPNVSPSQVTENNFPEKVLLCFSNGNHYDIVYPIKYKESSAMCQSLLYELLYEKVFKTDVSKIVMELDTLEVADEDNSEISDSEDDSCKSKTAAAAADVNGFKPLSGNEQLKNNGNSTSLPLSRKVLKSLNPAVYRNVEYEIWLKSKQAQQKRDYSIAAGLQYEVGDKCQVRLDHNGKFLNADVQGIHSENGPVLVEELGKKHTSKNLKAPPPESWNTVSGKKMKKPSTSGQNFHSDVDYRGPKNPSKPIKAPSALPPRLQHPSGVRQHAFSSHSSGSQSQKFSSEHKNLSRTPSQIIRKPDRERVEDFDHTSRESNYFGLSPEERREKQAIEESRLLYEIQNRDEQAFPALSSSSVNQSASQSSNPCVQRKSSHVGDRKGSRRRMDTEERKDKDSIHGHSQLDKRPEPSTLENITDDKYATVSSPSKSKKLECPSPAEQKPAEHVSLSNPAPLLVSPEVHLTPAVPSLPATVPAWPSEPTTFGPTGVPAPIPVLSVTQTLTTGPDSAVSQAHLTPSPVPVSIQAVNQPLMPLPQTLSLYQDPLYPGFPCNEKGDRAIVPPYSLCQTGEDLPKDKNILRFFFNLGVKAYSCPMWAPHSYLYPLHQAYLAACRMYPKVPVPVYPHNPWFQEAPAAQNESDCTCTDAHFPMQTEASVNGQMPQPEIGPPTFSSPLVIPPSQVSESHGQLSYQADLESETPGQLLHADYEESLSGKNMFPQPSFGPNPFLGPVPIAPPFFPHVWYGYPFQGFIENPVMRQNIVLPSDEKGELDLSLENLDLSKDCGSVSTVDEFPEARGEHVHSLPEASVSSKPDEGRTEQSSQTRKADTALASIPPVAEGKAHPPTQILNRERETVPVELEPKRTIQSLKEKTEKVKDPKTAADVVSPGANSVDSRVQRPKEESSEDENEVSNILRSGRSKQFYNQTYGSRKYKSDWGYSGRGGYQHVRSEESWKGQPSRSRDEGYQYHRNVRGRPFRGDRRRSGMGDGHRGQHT
In outline: as §1

The target of a further test is T5, OTUD5 (UniProt Q96G74).
T5 sequence (whole entry): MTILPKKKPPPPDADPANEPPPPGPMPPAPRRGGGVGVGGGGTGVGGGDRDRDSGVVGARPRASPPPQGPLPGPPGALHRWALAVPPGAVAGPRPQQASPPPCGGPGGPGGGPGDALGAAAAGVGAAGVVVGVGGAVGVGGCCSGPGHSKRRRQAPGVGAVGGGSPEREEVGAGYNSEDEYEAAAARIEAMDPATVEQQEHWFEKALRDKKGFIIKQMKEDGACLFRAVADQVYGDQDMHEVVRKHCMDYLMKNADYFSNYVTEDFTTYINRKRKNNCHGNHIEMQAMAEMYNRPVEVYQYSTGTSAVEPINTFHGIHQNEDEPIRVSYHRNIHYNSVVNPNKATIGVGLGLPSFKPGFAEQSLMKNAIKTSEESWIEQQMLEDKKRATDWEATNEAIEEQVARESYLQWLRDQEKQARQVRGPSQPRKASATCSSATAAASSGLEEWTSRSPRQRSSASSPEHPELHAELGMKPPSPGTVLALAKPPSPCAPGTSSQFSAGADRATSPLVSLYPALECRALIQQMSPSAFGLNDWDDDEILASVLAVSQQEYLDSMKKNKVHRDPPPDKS
In outline: as §1

A number with no mark means an inactive call.

EIF3F, sequence (O00303 whole entry): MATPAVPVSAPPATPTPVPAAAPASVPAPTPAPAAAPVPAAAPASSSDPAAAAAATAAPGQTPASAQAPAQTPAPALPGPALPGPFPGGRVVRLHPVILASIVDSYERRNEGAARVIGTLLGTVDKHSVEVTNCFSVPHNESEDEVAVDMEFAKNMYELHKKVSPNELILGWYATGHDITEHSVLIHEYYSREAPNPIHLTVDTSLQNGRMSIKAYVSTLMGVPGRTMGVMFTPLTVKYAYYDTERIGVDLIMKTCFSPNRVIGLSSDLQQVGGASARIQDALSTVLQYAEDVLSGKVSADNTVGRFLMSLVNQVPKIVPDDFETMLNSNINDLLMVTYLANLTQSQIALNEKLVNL
ATXN3, sequence (P54252 whole entry): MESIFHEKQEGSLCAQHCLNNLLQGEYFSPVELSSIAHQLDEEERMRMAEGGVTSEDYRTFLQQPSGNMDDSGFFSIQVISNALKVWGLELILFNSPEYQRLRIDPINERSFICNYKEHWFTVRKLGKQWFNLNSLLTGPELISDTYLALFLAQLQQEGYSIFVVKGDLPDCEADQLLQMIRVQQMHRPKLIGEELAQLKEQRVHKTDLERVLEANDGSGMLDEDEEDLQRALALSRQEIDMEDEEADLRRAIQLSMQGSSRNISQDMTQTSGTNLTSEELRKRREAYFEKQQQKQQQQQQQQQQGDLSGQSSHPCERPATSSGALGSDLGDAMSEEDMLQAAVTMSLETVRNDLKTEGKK
OTUB1, sequence (Q96FW1 whole entry): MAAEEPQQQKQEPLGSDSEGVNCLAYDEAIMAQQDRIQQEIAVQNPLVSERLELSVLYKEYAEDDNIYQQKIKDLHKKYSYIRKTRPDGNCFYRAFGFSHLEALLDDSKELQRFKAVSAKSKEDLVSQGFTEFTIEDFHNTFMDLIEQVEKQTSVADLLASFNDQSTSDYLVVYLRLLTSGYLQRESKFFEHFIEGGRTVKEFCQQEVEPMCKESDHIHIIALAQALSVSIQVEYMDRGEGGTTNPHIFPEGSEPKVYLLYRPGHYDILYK
EIF3H, sequence (O15372 whole entry): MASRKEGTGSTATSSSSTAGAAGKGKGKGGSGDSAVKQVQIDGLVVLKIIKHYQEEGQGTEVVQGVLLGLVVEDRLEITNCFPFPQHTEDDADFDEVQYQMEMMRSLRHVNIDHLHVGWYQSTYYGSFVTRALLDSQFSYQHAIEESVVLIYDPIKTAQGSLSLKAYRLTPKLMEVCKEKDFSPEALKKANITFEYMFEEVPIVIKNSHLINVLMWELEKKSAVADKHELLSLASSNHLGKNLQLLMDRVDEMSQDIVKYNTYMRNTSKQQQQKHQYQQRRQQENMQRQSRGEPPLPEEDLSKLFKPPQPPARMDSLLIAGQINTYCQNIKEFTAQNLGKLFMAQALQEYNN

For the compound `CC1Cc2ccccc2N1C(=O)CCl` (stereo not drawn), the “log2 ratio of Biotin-Ahx-Ub-VS probe labelling” value (shortened to “log2 ratio”) with ALG13 is -0.0487; with ATXN3, -0.989; with BAP1 it was -0.55; with EIF3F, -0.355; in the test with EIF3H it was 0.0594; with FAM105A, -0.0636. Also, the figures for the “log2 ratio” value with OTUB1, with OTUD4 and with OTUD5 were -0.626, -0.544 and -0.957, respectively.

Regarding `Cc1ncsc1CCNC(=O)CCl`, the “log2 ratio” value is -1.18 (active) with ALG13; 0.0484 in the test with ATXN3; -0.27 in the test with BAP1; 0.501 in the test with EIF3F; 0.195 with EIF3H; 0.185 in the test with FAM105A. For the same compound, the “log2 ratio” value is 0.885 with OTUB1, -0.271 with OTUD4 and 0.163 with OTUD5.
